Test results published in PubChem BioAssay AID2162 (National Center for Advancing Translational Sciences (NCATS), 2009).
Inconclusive results are not listed. Active and inactive are the calls of the source. The call rests on the fitted dose curve; in most records, active means well fitted inhibition curve with a large enough effect; inconclusive means small, poorly fitted or top-dose-only effect; inactive means flat fitted curve, though single readings scatter.

Target: Polyunsaturated fatty acid lipoxygenase ALOX12 (Homo sapiens) (UniProt P18054)
Assay: Confirmation qHTS Assay for Inhibitors of 12-hLO (12-human lipoxygenase)
Conditions: purified 12-hLO, xylenol orange absorbance; activity change, negative = inhibition: hits give low values
Source text: Assay Provider: Holman, T.R., University of California, Santa Cruz Screening Center PI: Austin, Christopher P. Screening Center: NIH Chemical Genomics Center Human lipoxygenase 12hLO is a member of the closely related lipoxygenase family of enzymes which catalyze the site-specific oxidation of arachidonic acid to various hormone precursor molecules and as such is a candidate for drug development in a variety of disease areas, such as cancer and inflammation. Inhibition of 12hLO activity was screened by utilizing arachidonic acid as a substrate. The extent of hydroperoxide product formation was measured by a secondary chromogenic reaction in which xylenol orange (XO, Sigma-Aldrich, cat. number 39,818-7) reacts with the ferric ions produced from the reaction between the hydroperoxide and ferrous ions. The Fe(III)-XO complex is characterized with red-shifted absorbance at 560 nm. A purified preparation of human 12hLO was supplied by Professor Ted Holman, University of California, Santa Cruz. This assay includes some confirmation and follow-up compounds for related primary screening assay AID 1452.
Assay Protocol: Buffer: 25 mM Hepes pH 7.0, 0.01% Triton X-100. Reagents/Controls: Buffer in columns 3 and 4 as negative control (no enzyme). Substrate solution: 40 uM arachidonic acid (Sigma-Aldrich, St. Louis, MO) final concentration dispensed throughout the plate. Enzyme: 150 nM 12hLO final concentration in columns 1, 2, 5-48. Column 1 is neutral (100% activity). Column 2 contained pin-transferred titration of NDGA (nordihidroguaiaretic acid, Sigma-Aldrich, N 5023, top concentration 20 mM in DMSO, then 1:3 dilution in duplicate). (Dilution factor: 23 nL into 4 uL.) Chromogenic detection reagent (divalent iron/xylenol orange, Fe-XO): 200 uM xylenol orange plus 300 uM ferrous ammonium sulfate prepared freshly in 50 mM sulfuric acid. Assay Steps: Three uL of enzyme were dispensed to 1536-well Greiner black clear bottom plates. Compounds and controls (23 nL) were transferred via Kalypsys PinTool. The plates were incubated for 15 min at room temperature, and then 1 uL of substrate solution was added to start the reaction. After room temperature incubation for 30 minutes, 4 uL of Fe-XO solution was added to each well and the plates were incubated for 30 min. The absorbance at 405 and 573 nm were measured using ViewLux (Perkin-Elmer) High-throughput CCD imager and absorbance protocol settings. The 573-to-405 absorbance ratio was used to compute reaction progress.

Chain of Polyunsaturated fatty acid lipoxygenase ALOX12 (Homo sapiens) (P18054 whole entry, looked up): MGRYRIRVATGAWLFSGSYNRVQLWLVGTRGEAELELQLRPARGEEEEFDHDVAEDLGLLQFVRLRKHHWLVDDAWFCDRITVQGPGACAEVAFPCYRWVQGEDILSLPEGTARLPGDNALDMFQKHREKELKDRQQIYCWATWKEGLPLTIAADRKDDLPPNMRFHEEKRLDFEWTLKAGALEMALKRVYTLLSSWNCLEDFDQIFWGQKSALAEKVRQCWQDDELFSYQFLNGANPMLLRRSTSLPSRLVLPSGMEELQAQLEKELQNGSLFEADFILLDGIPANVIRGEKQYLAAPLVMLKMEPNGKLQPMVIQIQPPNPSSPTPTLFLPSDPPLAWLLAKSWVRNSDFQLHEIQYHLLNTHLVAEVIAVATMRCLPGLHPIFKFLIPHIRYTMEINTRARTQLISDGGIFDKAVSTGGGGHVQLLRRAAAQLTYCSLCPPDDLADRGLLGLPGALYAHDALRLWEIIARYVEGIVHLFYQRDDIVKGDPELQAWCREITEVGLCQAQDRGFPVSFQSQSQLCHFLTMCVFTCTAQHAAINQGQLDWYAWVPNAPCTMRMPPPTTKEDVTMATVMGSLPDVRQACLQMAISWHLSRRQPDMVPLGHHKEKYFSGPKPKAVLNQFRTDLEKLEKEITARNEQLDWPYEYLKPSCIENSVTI

Structure (SMILES)	activity change, negative = inhibition	Potency
CCC(=O)N(Cc1cc(=O)[nH]c2ccccc12)C1CCCCC1	3.25% (inactive)	
CN(C)c1ccc(C(=O)OCC#CCSc2nnc(-c3cccc4ccccc34)o2)cc1	-12.9% (inactive)	
COCCSc1ccccc1C(=O)NCc1ccco1	-7.73% (inactive)	
Cc1ccc(OCC(=O)Nc2ccc(N3CCCC3)cc2)cc1C	-27.5% (inactive)	
O=C1C2C3CCCC3=C3CCCC3C2C(=O)N1c1cccc(Cl)c1 (stereo not given)	-9.6% (inactive)	
N#Cc1nc(-c2ccc(OCc3ccc(Cl)cc3)cc2)oc1N1CCC(C(N)=O)CC1	-12.9% (inactive)	
CCC(=O)NC(c1ccc(C)cc1)c1ccc2cccnc2c1O (stereo not given)		31.6 µM (active)
c1csc(C2Nc3cccc4cccc(c34)N2)c1		15.8 µM (active)
O=C(OCC#CCSc1nnc(-c2cccc3ccccc23)o1)c1ccc2ccccc2c1	-5.58% (inactive)	
CC(=O)NCCNc1ncncc1-c1ccc(N(C)C)cc1	-13.5% (inactive)	
O=C(Nc1nnc(-c2ccco2)s1)C1CCCCC1	-5.47% (inactive)	
O=C(c1ccncc1)N1CCC2(CCCN(Cc3nccs3)C2)CC1	-1.82% (inactive)	
CCOc1cc(-c2cc(-c3ccc(N)cc3)nc(N)c2C#N)ccc1O	-26.8% (inactive)	
CCC(=O)NC(c1cccs1)c1ccc2cccnc2c1O (stereo not given)		17.8 µM (active)
O=C(OCC#CCSc1nnc(-c2cccc3ccccc23)o1)c1cc2ccccc2o1	-10.1% (inactive)	
CNc1oc(-c2cccs2)nc1C#N	-10.4% (inactive)	
CCC(=O)NC(c1ccco1)c1cc(Cl)c2cccnc2c1O (stereo not given)		5.01 µM (active)
CC(=O)[C@@H]1[C@@H]2C(=O)N(Cc3ccccc3)C(=O)[C@@H]2C2c3ccccc3C=CN21 (stereo not given in full)	-19.1% (inactive)	
Oc1ccccc1C1Nc2cccc3cccc(c23)N1		39.8 µM (active)
N#Cc1nc(-c2cccc3ccccc23)oc1NCC#CCOC(=O)c1cccs1	-20.1% (inactive)	

Structure (SMILES)	activity change, negative = inhibition	Potency
CC(=O)N1CCN(c2ccc(NCc3ccccc3)cc2)CC1		31.6 µM (active)
N=c1c(C(=O)NC2CCCC2)cc2c(=O)n3ccccc3nc2n1C1CCCC1	-15.4% (inactive)	
O=C(Nc1nnc(-c2ccccc2)o1)c1ccc(Cl)cc1		4.47 µM (active)
COc1ccccc1C(=O)OCC#CCSc1nnc(-c2cccc3ccccc23)o1	-4.87% (inactive)	
Clc1ccc(-c2nnc(C3CCCCC3)o2)cc1	-9.47% (inactive)	
O=C(OCC#CCSc1nnc(-c2cccc3ccccc23)s1)c1cccs1	-23.7% (inactive)	
O=C(NCC#CCSc1nnc(-c2cccc3ccccc23)o1)c1cccs1	-3.59% (inactive)	
Cc1noc(C)c1-c1nc(N(C)Cc2ccco2)c2ccccc2n1	-12.2% (inactive)	
O=C(C1=C(O)C(=O)N(Cc2ccco2)C1c1cccnc1)c1cc2ccccc2o1 (stereo not given)	-19% (inactive)	
Cc1ccc(-c2ccc(/C=C3\C(=O)ON=C3c3ccccc3)o2)c([N+](=O)[O-])c1		4.47 µM (active)
Cc1cc(/C=N/NC(=O)Cn2c3ccccc3c(=O)c3ccccc32)c(C)n1-c1ccccc1	-20.8% (inactive)	
O=C(Nc1cccc(F)c1)N1CCCC2(CCN(C(=O)c3ccco3)CC2)C1	5.23% (inactive)	
CCC(=O)NC(c1ccc(C)cc1)c1cc([N+](=O)[O-])c2cccnc2c1O (stereo not given)		28.2 µM (active)
CCC(=O)NC(c1ccc(C)s1)c1cc(Cl)c2cccnc2c1O (stereo not given)		39.8 µM (active)
CC(=O)N1CCN(c2ccc(NCc3ccc(C)cc3)cc2)CC1		22.4 µM (active)
Oc1ccc(CNc2ccccc2)c2cccnc12		11.2 µM (active)
OCC#CCSc1nnc(-c2cccc3ccccc23)o1	-15.8% (inactive)	
CCCCn1c(NC(C)=O)c(C#N)c2nc3ccccc3nc21	-16% (inactive)	
COc1cccc(-c2nccc(NCc3ccccc3OC)n2)c1	-13.1% (inactive)	
COc1ccc(NC(=O)CSc2nc(O)cc(=O)n2-c2ccccc2OC)cc1	-18% (inactive)	
